Measurements published in PubChem BioAssay (NCI).
The panel holds about 79,000 compounds, 15% with a hit somewhere; the sample as a whole holds those more often. Unmarked numbers belong to inactive results. Calls of active or inactive are those of the source. No stated cut-off is given here; in the data, active means growth inhibition above about 70%; inactive means the rest.

How the values were obtained:
[1] = NCI Yeast Anticancer Drug Screen. Data for the rad52 strain (AID 147);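 further: 0% = growth of vehicle-treated control cultures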; settings: S. cerevisiae rad52 mutant growth inhibition, hits give high values
In short: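 Screen used a yeast mutant impaired in DNA repair. After compound exposure, growth was measured. Values reflect inhibition compared with vehicle-treated cells.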

[2] = NCI Yeast Anticancer Drug Screen. Data for the wt1 strain (AID 149);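 further: 0% = growth of vehicle-treated wt1 cultures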; settings: S. cerevisiae wt1 strain (SPY 50644) growth inhibition, hits give high values
In short: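 wt1 strain grown with compound or vehicle; inhibition taken from the growth difference.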

[3] = NCI Yeast Anticancer Drug Screen. Data for the rad50EPP+ strain (AID 151);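 further: 0% = growth of vehicle-treated control cultures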; settings: S. cerevisiae rad50 mutant strain, hits give high values
In short: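 Exposing the rad50EPP+ strain to each compound, growth was compared with vehicle-only cultures to give inhibition.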

[4] = NCI Yeast Anticancer Drug Screen. Data for the rad50 strain (AID 155);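 further: 0% = growth of vehicle-only cultures of the same strain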; settings: S. cerevisiae rad50 strain growth inhibition, hits give high values
In short: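 DNA repair mutant yeast, compound exposure, growth read-out; inhibition is taken relative to vehicle.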

[5] = NCI Yeast Anticancer Drug Screen. Data for the mec2-1 strain (AID 157); settings: S. cerevisiae mec2-1 strain, hits give high values
In short: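 Readout is yeast growth inhibition, normalised to vehicle-treated controls, in the mec2-1 strain exposed to compound.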

[6] = NCI Yeast Anticancer Drug Screen. Data for the rad14 strain (AID 159);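 further: 0% = growth of vehicle-treated control cultures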; settings: S. cerevisiae rad14 strain growth inhibition, hits give high values
In short: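 DNA repair-defective yeast, compound-exposed; % growth inhibition derived by comparison with vehicle-treated controls.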

[7] = NCI Yeast Anticancer Drug Screen. Data for the sgs1 mgt1 strain (AID 161);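 further: 0% = growth of cultures given vehicle only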; settings: S. cerevisiae sgs1 mgt1 strain, hits give high values
In short: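 Growth of a repair-deficient yeast mutant was monitored after compound treatment and expressed as inhibition relative to vehicle-treated cultures.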

[8] = NCI Yeast Anticancer Drug Screen. Data for the CLN2oe strain (AID 163);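 further: 0% = growth of vehicle-only control cultures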; settings: S. cerevisiae CLN2oe strain, hits give high values
In short: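 Values reflect how much compound exposure reduced yeast growth, referenced to vehicle-exposed cells. Assay organism is a strain with a defined genetic change affecting cell-cycle control.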

[9] = NCI Yeast Anticancer Drug Screen. Data for the cln2 rad14 strain (AID 165);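 further: 0% = growth equal to vehicle treated cultures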; settings: S. cerevisiae cln2 rad14 strain, hits give high values
In short: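 Relative to vehicle controls, growth inhibition of compound-treated cln2 rad14 yeast was recorded.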

[10] = NCI Yeast Anticancer Drug Screen. Data for the bub3 strain (AID 167); settings: S. cerevisiae bub3 mutant strain, hits give high values
In short: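 In this screen, a yeast mutant lacking normal mitotic checkpoint function is challenged with compound. Relative growth versus vehicle gives the inhibition value.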

[11] = NCI Yeast Anticancer Drug Screen. Data for the wt2 strain (AID 169);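 further: 0% = growth of vehicle-treated yeast cultures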; settings: S. cerevisiae wt2 strain growth inhibition, hits give high values
In short: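 Values express reduction in yeast growth under compound treatment, referenced to vehicle-treated cells.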

[12] = NCI Yeast Anticancer Drug Screen. Data for the mlh1 strain (AID 171);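 further: 0% = growth of vehicle-treated control cultures of the same strain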; settings: S. cerevisiae mlh1 strain growth inhibition, hits give high values
In short: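 Steps: expose the defined-mutant yeast strain to compound; expose a parallel culture to vehicle; measure growth; express compound effect as inhibition relative to the vehicle culture.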

[13] = NCI Yeast Anticancer Drug Screen. Data for the sgs1 strain (AID 173);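 further: 0% = growth of vehicle-only control cultures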; settings: S. cerevisiae sgs1 mutant, hits give high values
In short: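 Treat defined-mutant yeast with compound; measure growth; calculate inhibition relative to vehicle-treated cells.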

[14] = NCI Yeast Anticancer Drug Screen. Data for the mlh1 rad18 strain (AID 175); settings: S. cerevisiae mlh1 rad18 strain growth inhibition, hits give high values
In short: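 Test agents were incubated with a yeast strain of defined genotype (DNA damage repair defect). Inhibition of growth was derived by comparison with vehicle-exposed cultures.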

[15] = NCI Yeast Anticancer Drug Screen. Data for the rad18 strain (AID 177); settings: S. cerevisiae rad18 mutant growth inhibition, hits give high values
In short: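 A genetically defined yeast mutant impaired in DNA damage repair was treated with test compounds, then its growth was measured against cultures receiving vehicle alone.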

[16] = NCI Yeast Anticancer Drug Screen. Data for the mgt1 strain (AID 153); settings: S. cerevisiae mgt1 mutant growth inhibition, hits give high values
In short: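 Genetically defined yeast (mgt1) treated with compound; inhibition of growth expressed against vehicle-treated controls.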

[17] = at 5.0 µM (retest, dose inferred, filed as 0.5)
[18] = at 50.0 µM (retest, dose inferred, filed as 5.0)

CC1=C(CO)C2=C(C)C3(CC3)[C@@](C)(O)C(=O)C2=C1
growth inhibition ([1]; at 1.2 µM): 1% | growth inhibition ([1]; at 3.7 µM): 9% | growth inhibition ([1]; at 11.0 µM): 27% | growth inhibition ([1]; at 33.0 µM): 52% | growth inhibition ([1]; at 100.0 µM): 81% (active) | growth inhibition ([2]; at 1.2 µM): 0% | growth inhibition ([2]; at 3.7 µM): -1% | growth inhibition ([2]; at 11.0 µM): -1% | growth inhibition ([2]; at 33.0 µM): 0% | growth inhibition ([2]; at 100.0 µM): -13% | growth inhibition ([3]; at 1.2 µM): -2% | growth inhibition ([3]; at 3.7 µM): 0% | growth inhibition ([3]; at 11.0 µM): 0% | growth inhibition ([3]; at 33.0 µM): 2% | growth inhibition ([3]; at 100.0 µM): 0% | growth inhibition ([4]; at 1.2 µM): 1% | growth inhibition ([4]; at 3.7 µM): 3% | growth inhibition ([4]; at 11.0 µM): 13% | growth inhibition ([4]; at 33.0 µM): 42% | growth inhibition ([4]; at 50.0 µM): 14% | growth inhibition ([4]; at 100.0 µM): 79% (active) | growth inhibition ([5]; at 1.2 µM): 0% | growth inhibition ([5]; at 3.7 µM): -1% | growth inhibition ([5]; at 11.0 µM): 1% | growth inhibition ([5]; at 33.0 µM): 19% | growth inhibition ([5]; at 50.0 µM): -0.75% | growth inhibition ([5]; at 100.0 µM): 66% | growth inhibition ([6]; at 1.2 µM): 0% | growth inhibition ([6]; at 3.7 µM): -2% | growth inhibition ([6]; at 11.0 µM): 5% | growth inhibition ([6]; at 33.0 µM): 19% | growth inhibition ([6]; at 100.0 µM): 59% | growth inhibition ([7]; at 50.0 µM): 43.9% | growth inhibition ([8]; at 1.2 µM): -7% | growth inhibition ([8]; at 3.7 µM): -6% | growth inhibition ([8]; at 11.0 µM): -13% | growth inhibition ([8]; at 33.0 µM): -11% | growth inhibition ([8]; at 100.0 µM): -2% | growth inhibition ([9]; at 50.0 µM): 18.3% | growth inhibition ([10]; at 1.2 µM): -4% | growth inhibition ([10]; at 3.7 µM): -5% | growth inhibition ([10]; at 11.0 µM): -8% | growth inhibition ([10]; at 33.0 µM): -14% | growth inhibition ([10]; at 50.0 µM): -40.2% | growth inhibition ([10]; at 100.0 µM): -13% | growth inhibition ([11]; at 1.2 µM): -2% | growth inhibition ([11]; at 3.7 µM): 0% | growth inhibition ([11]; at 11.0 µM): -1% | growth inhibition ([11]; at 33.0 µM): -1% | growth inhibition ([11]; at 100.0 µM): 3% | growth inhibition ([12]; at 1.2 µM): -1% | growth inhibition ([12]; at 3.7 µM): 0% | growth inhibition ([12]; at 11.0 µM): 1% | growth inhibition ([12]; at 33.0 µM): 3% | growth inhibition ([12]; at 100.0 µM): 8% | growth inhibition ([13]; at 1.2 µM): 4% | growth inhibition ([13]; at 3.7 µM): 11% | growth inhibition ([13]; at 11.0 µM): 29% | growth inhibition ([13]; at 33.0 µM): 55% | growth inhibition ([13]; at 100.0 µM): 78% (active) | growth inhibition ([14]; at 50.0 µM): 0.3% | growth inhibition ([15]; at 1.2 µM): 44% | growth inhibition ([15]; at 3.7 µM): 82% (active) | growth inhibition ([15]; at 11.0 µM): 90% (active) | growth inhibition ([15]; at 33.0 µM): 93% (active) | growth inhibition ([15]; at 100.0 µM): 94% (active)

Cc1ccc2c(c1N)C(=O)c1ccccc1C2=O
growth inhibition ([1]; at 1.2 µM): 8% | growth inhibition ([1]; at 3.7 µM): 22% | growth inhibition ([1]; at 11.0 µM): 47% | growth inhibition ([1]; at 33.0 µM): 73% (active) | growth inhibition ([1]; at 100.0 µM): 73% (active) | growth inhibition ([2]; at 1.2 µM): -3% | growth inhibition ([2]; at 3.7 µM): -1% | growth inhibition ([2]; at 11.0 µM): 6% | growth inhibition ([2]; at 33.0 µM): 5% | growth inhibition ([2]; at 100.0 µM): 5% | growth inhibition ([16]; at 1.2 µM): -3% | growth inhibition ([16]; at 3.7 µM): -3% | growth inhibition ([16]; at 11.0 µM): 6% | growth inhibition ([16]; at 33.0 µM): -8% | growth inhibition ([16]; at 100.0 µM): 6% | growth inhibition ([4]; at 1.2 µM): 5% | growth inhibition ([4]; at 3.7 µM): 19% | growth inhibition [4, 17]: 59% | growth inhibition ([4]; at 11.0 µM): 40% | growth inhibition ([4]; at 33.0 µM): 62% | growth inhibition [4, 18]: 91% (active) | growth inhibition ([4]; at 50.0 µM): 30.5% | growth inhibition ([4]; at 100.0 µM): 63% | growth inhibition ([5]; at 1.2 µM): 2% | growth inhibition ([5]; at 3.7 µM): 4% | growth inhibition [5, 17]: 8% | growth inhibition ([5]; at 11.0 µM): 8% | growth inhibition ([5]; at 33.0 µM): 11% | growth inhibition [5, 18]: 36% | growth inhibition ([5]; at 50.0 µM): 42% | growth inhibition ([5]; at 100.0 µM): 15% | growth inhibition ([6]; at 1.2 µM): 3% | growth inhibition ([6]; at 3.7 µM): 5% | growth inhibition ([6]; at 11.0 µM): 8% | growth inhibition ([6]; at 33.0 µM): 9% | growth inhibition ([6]; at 100.0 µM): 16% | growth inhibition [7, 17]: 7% | growth inhibition [7, 18]: 42% | growth inhibition ([7]; at 50.0 µM): 45.2% | growth inhibition ([8]; at 1.2 µM): -4% | growth inhibition ([8]; at 3.7 µM): -3% | growth inhibition ([8]; at 11.0 µM): -4% | growth inhibition ([8]; at 33.0 µM): -4% | growth inhibition ([8]; at 100.0 µM): 6% | growth inhibition [9, 17]: 6% | growth inhibition [9, 18]: 14% | growth inhibition ([9]; at 50.0 µM): 40.8% | growth inhibition ([10]; at 1.2 µM): 2% | growth inhibition ([10]; at 3.7 µM): 13% | growth inhibition [10, 17]: -9% | growth inhibition ([10]; at 11.0 µM): 31% | growth inhibition ([10]; at 33.0 µM): 37% | growth inhibition [10, 18]: 62% | growth inhibition ([10]; at 50.0 µM): 61.4% | growth inhibition ([10]; at 100.0 µM): 35% | growth inhibition ([11]; at 1.2 µM): -3% | growth inhibition ([11]; at 3.7 µM): 1% | growth inhibition ([11]; at 11.0 µM): 6% | growth inhibition ([11]; at 33.0 µM): 10% | growth inhibition ([11]; at 100.0 µM): 8% | growth inhibition ([12]; at 1.2 µM): -3% | growth inhibition ([12]; at 3.7 µM): -1% | growth inhibition ([12]; at 11.0 µM): 10% | growth inhibition ([12]; at 33.0 µM): 5% | growth inhibition ([12]; at 100.0 µM): 4% | growth inhibition ([13]; at 1.2 µM): -4% | growth inhibition ([13]; at 3.7 µM): -3% | growth inhibition ([13]; at 11.0 µM): 1% | growth inhibition ([13]; at 33.0 µM): 7% | growth inhibition ([13]; at 100.0 µM): 5% | growth inhibition [14, 17]: 15% | growth inhibition [14, 18]: 45% | growth inhibition ([14]; at 50.0 µM): 71.8% (active) | growth inhibition ([15]; at 1.2 µM): -4% | growth inhibition ([15]; at 3.7 µM): 1% | growth inhibition ([15]; at 11.0 µM): 5% | growth inhibition ([15]; at 33.0 µM): 3% | growth inhibition ([15]; at 100.0 µM): 13%
